From PubChem BioAssay AID1637 (Sanford-Burnham Center for Chemical Genomics, 2009)
The whole screen tested about 3,700 compounds, of which fewer than 10 were called active. Only a sample is shown. A number with no mark means an inactive call. How the calls were made is not given here.

experiment: NMR binding screen, influenza A RNA promoter, Kd (AID 1637); conditions: NMR binding to influenza A RNA promoter

For `Cc1csc(SCC(=O)N2CCCC2)n1`, which Kd is on record?
The Kd was > 4 mM.

For `CCN1CCC(=NO)CC1`, which Kd is on record?
The Kd was > 4 mM.

Which Kd does the source give for `C=CCCCCCCCCCCCC(O)CC(O)CO` (stereo not given) (tested in a mixture with another compound) here?
Its Kd is > 4 mM.

For `NC(=O)C1CCN(S(=O)(=O)c2ccccc2)CC1`, which Kd is on record?
Its Kd is > 4 mM.

Which Kd does the source give for `O=C(NCc1cccs1)c1ccc2c(c1)OCCO2` here?
Its Kd is > 4 mM.

Which Kd does the source give for `CCOC(=O)c1ccc2c(c1)nnn2C` here?
Its Kd is > 4 mM.

For `NS(=O)(=O)c1ccc(NC(=O)C(F)(F)F)cc1`, which Kd is on record?
Its Kd is > 4 mM.

With `O=C(NCc1ccc2c(c1)OCO2)c1cccs1` as the compound, how does the Kd read?
The Kd was > 4 mM.

Which Kd does the source give for `O=c1[nH]cc(NCc2ccco2)c(=O)[nH]1` here?
The Kd was > 4 mM.

With `OCCCc1nc2ccc(C(F)(F)F)cc2[nH]1` as the compound, how does the Kd read?
The Kd was > 4 mM.

With `S=c1[nH]nc(-c2cccnc2)n1Cc1ccccc1` as the compound, how does the Kd read?
Its Kd is > 4 mM.

With `Oc1ccc(C2SCCS2)cc1` as the compound, how does the Kd read?
The Kd was > 4 mM.

For `O=C1CNc2cc(C(=O)O)ccc2N1`, which Kd is on record?
The Kd was > 4 mM.

For `COc1cc(/C=C2/NC(=S)NC2=O)cc(Cl)c1O`, which Kd is on record?
Its Kd is > 4 mM.

For `O=C(CSc1ncn[nH]1)c1ccccc1`, which Kd is on record?
The Kd was > 4 mM.

With `CCc1noc(C)c1C(=O)N1CCCC1` as the compound, how does the Kd read?
Its Kd is > 4 mM.

With `O=c1[nH]c(O)c(C=NCc2cccs2)c(=O)[nH]1` as the compound, how does the Kd read?
The Kd was > 4 mM.

For `Cc1cc(C(=O)NCc2cccnc2)no1`, which Kd is on record?
The Kd was > 4 mM.

For `O=C1CSC(=O)N1CN1CCCC1`, which Kd is on record?
The Kd was > 4 mM.

For `S=C(c1ccc(N2CCOCC2)cc1)N1CCOCC1`, which Kd is on record?
Its Kd is > 4 mM.

With `Cc1cc(=O)oc2cc3c(cc12)OCCO3` as the compound, how does the Kd read?
The Kd was > 4 mM.

With `COc1nc(N2CCOCC2)nc(N)c1[N+](=O)[O-]` as the compound, how does the Kd read?
Its Kd is > 4 mM.

For `CCOC(=O)c1c(C)[nH]c2ccc(O)cc12`, which Kd is on record?
Its Kd is > 4 mM.

With `NCc1csc(-c2ccccc2)n1` as the compound, how does the Kd read?
Its Kd is > 4 mM.

With `O=C1NC(=S)S/C1=C/c1ccncc1` as the compound, how does the Kd read?
Its Kd is > 4 mM.

With `CNC(=O)CC1Sc2ccccc2NC1=O` (stereo not given) as the compound, how does the Kd read?
Its Kd is > 4 mM.

Which Kd does the source give for `O=C(O)c1coc2c1C(=O)CCC2` here?
The Kd was > 4 mM.

Which Kd does the source give for `O=C(CNC(=O)c1ccc(F)cc1)NC1=NCCS1` here?
Its Kd is > 4 mM.

With `CC(=O)NC(NC(C)=O)c1ccccc1` as the compound, how does the Kd read?
Its Kd is > 4 mM.

For `CC(=O)Nc1cc(C(N)=O)cc(C(N)=O)c1`, which Kd is on record?
Its Kd is > 4 mM.

Which Kd does the source give for `Cc1ccccc1NC(=O)CC1NCCNC1=O` (stereo not given) here?
Its Kd is > 4 mM.

Which Kd does the source give for `COc1cc2nc(N3CCNCC3)nc(N)c2cc1OC` here?
The Kd was 0.078 mM (active).

Which Kd does the source give for `NC(=O)CSc1ccc2nnc(-c3ccccc3)n2n1` here?
The Kd was > 4 mM.

For `CCN1CC2(C)CC[C@H](OC)[C@]34C2[C@H](O)C2(OCO[C@@]25C[C@H](OC)[C@H]2C[C@]3(O)C5[C@H]2O)C14`, which Kd is on record?
The Kd was > 4 mM.

For `O=C1NC(=O)/C(=C\c2ccncc2)S1`, which Kd is on record?
Its Kd is > 4 mM.

For `CNC(=O)c1cc(C)c(-c2ccccc2)s1`, which Kd is on record?
Its Kd is > 4 mM.

Which Kd does the source give for `O=c1c2ccccc2oc2ccc(O)cc12` here?
The Kd was > 4 mM.

With `CC1SC(=NC(=O)c2ccncc2)NC1=O` (stereo not given) as the compound, how does the Kd read?
Its Kd is > 4 mM.

Which Kd does the source give for `NC1CS(=O)(=O)CC1O` (stereo not given) here?
Its Kd is > 4 mM.

Which Kd does the source give for `C=C1CCC2[C@](C)(CO)[C@H](O)CC[C@@]2(C)[C@@H]1C/C=C1/C(=O)OC[C@H]1O` (stereo not given in full) here?
Its Kd is > 4 mM.

For `CS(=O)(=O)NC1CCN(Cc2ccccc2)CC1`, which Kd is on record?
Its Kd is > 4 mM.

Which Kd does the source give for `CN1CCN(CC(=O)N2CCc3ccccc32)CC1` here?
Its Kd is > 4 mM.

For `NC(=S)NC(=O)CN1C(=O)c2ccccc2C1=O`, which Kd is on record?
Its Kd is > 4 mM.

For `[O-][n+]1onc2c1CCc1c-2nc(-c2ccccc2)n1O`, which Kd is on record?
The Kd was > 4 mM.

With `Cn1ccnc1C(O)c1ccccc1` (stereo not given) as the compound, how does the Kd read?
Its Kd is > 4 mM.

For `CCn1nnc(NC(=O)c2ccccc2Br)n1`, which Kd is on record?
The Kd was > 4 mM.

For `c1ccc(CCN2CCN(CCc3ccccn3)CC2)nc1`, which Kd is on record?
Its Kd is > 4 mM.

With `Nc1nonc1-c1nc2ccccc2[nH]1` as the compound, how does the Kd read?
The Kd was > 4 mM.

For `COCCn1c(C)cc(O)cc1=O`, which Kd is on record?
Its Kd is > 4 mM.

With `CCOC(=O)CNc1ncnc2c1nnn2CC` as the compound, how does the Kd read?
The Kd was > 4 mM.

With `COc1ccc(/C=C2/NC(=S)NC2=O)cc1` as the compound, how does the Kd read?
The Kd was > 4 mM.

Which Kd does the source give for `NC(=O)Cn1nnc(-c2ccc(C(F)(F)F)cc2)n1` here?
The Kd was > 4 mM.

For `COc1cc(OC)c2c(=O)c(OC)c(-c3ccc(OC)c(OC)c3)oc2c1`, which Kd is on record?
Its Kd is > 4 mM.

With `CCC1(CC)C(=O)N=C(N)NC1=O` as the compound, how does the Kd read?
The Kd was > 4 mM.

Which Kd does the source give for `CCSc1nc(N)c(NC(=O)c2ccco2)c(=O)[nH]1` here?
The Kd was > 4 mM.

With `CS(=O)(=O)N1CCN(C(=O)Cc2cccs2)CC1` as the compound, how does the Kd read?
Its Kd is > 4 mM.

Which Kd does the source give for `Fc1ccc(-c2n[nH]c(=S)n2CC2CCCO2)cc1` (stereo not given) here?
Its Kd is > 4 mM.

With `Cc1cccc(N2C(=O)CCC2=O)n1` as the compound, how does the Kd read?
Its Kd is > 4 mM.

With `Cc1cccc(CSc2nncc(=O)[nH]2)c1` as the compound, how does the Kd read?
The Kd was > 4 mM.

With `Cc1nn(C)c(Cl)c1C(O)c1c(C)nn(C)c1Cl` as the compound, how does the Kd read?
The Kd was > 4 mM.

Which Kd does the source give for `Nc1oncc1-c1ccccn1` here?
Its Kd is > 4 mM.

For `NC1=NC(=O)/C(=C/c2ccccc2[N+](=O)[O-])S1`, which Kd is on record?
Its Kd is > 4 mM.

Which Kd does the source give for `O=C(Cc1ccc(F)cc1)Nc1ncccn1` here?
Its Kd is > 4 mM.

Which Kd does the source give for `CCN=Cc1c(O)n(-c2ccccc2C)c(=O)[nH]c1=O` here?
The Kd was > 4 mM.

With `Nc1nc(-c2ccc(O)cc2)cs1` as the compound, how does the Kd read?
Its Kd is > 4 mM.

With `O=C(NC1=NCCS1)c1cccc(F)c1` as the compound, how does the Kd read?
Its Kd is > 4 mM.

With `Cn1cnc2cc(NC(=O)c3ccco3)ccc21` as the compound, how does the Kd read?
The Kd was > 4 mM.

With `O=S(=O)(O)c1cc[n+]([O-])cc1` as the compound, how does the Kd read?
Its Kd is > 4 mM.

Which Kd does the source give for `O=S1(=O)CCC2CC=CCC21` (stereo not given) here?
The Kd was > 4 mM.

For `O=C(NN1CCOCC1)c1ccccc1F`, which Kd is on record?
The Kd was > 4 mM.

With `CC(C)=NNC(=O)C(=O)Nc1ccc(F)cc1` as the compound, how does the Kd read?
Its Kd is > 4 mM.

For `Cc1nc(NC2=NCCC(=O)N2)nc2ccccc12`, which Kd is on record?
Its Kd is > 4 mM.

Which Kd does the source give for `Nc1ccc2nsnc2c1` here?
Its Kd is > 4 mM.

Which Kd does the source give for `NC(=O)C1CCN(C(=O)c2ccccc2F)CC1` here?
The Kd was > 4 mM.

For `Cc1nc2ccccc2c(=O)[nH]1`, which Kd is on record?
The Kd was > 4 mM.

With `Nc1ccc(-n2cccn2)cc1` as the compound, how does the Kd read?
The Kd was > 4 mM.

Which Kd does the source give for `COc1ccc(NC2=NCC(C)S2)cc1` (stereo not given) here?
Its Kd is > 4 mM.

For `NC(C(=O)O)C(O)c1ccccc1` (stereo not given), which Kd is on record?
Its Kd is > 4 mM.

For `CN(c1ccccc1C(=O)N1CCCC1)S(C)(=O)=O`, which Kd is on record?
Its Kd is > 4 mM.

For `COC(=O)c1ccc2nc[nH]c2c1`, which Kd is on record?
The Kd was > 4 mM.

Which Kd does the source give for `CN1CCC(N2CCOCC2)CC1` here?
Its Kd is > 4 mM.

For `O=C1C2CC=CCC2C(=O)N1c1ccccc1O` (stereo not given), which Kd is on record?
The Kd was > 4 mM.

With `O=C(Nc1nccs1)c1ccc(=O)[nH]n1` as the compound, how does the Kd read?
Its Kd is > 4 mM.

With `O=C(c1ccccc1)c1ccc(N2CCNCC2)cc1` as the compound, how does the Kd read?
The Kd was > 4 mM.

Which Kd does the source give for `Cc1oc(-c2ccccc2)cc1C(=O)O` here?
The Kd was > 4 mM.
